Results published in publication PMC8384837, “Expanding the binding specificity for RNA recognition by a PUF domain”.
Substitutions are numbered along the chain they refer to.

Legend:
Assay in all cases: yeast three-hybrid, YBZ-1, SC-Leu-His + 0.5 mM 3-AT, 4 days
Settings in all cases: tags: N-Gal4 AD-HA kept; label: inside an RPR1-promoter hybrid RNA with tandem MS2 sites; ssRNA
[1] = target: PUM1 PUF domain R1-RRQ (Homo sapiens, UniProt Q14671 828-1176, S863R)
Summary of the method: (§1)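 Each repeat of the Pumilio-1 PUF domain was randomized at its three base-contacting residues, and these libraries were co-expressed from a centromeric plasmid with matching RNA elements in strain YBZ-1. After four days on SC-Leu (input) or SC-Leu-His + 0.5 mM 3-AT (selection), the repeat regions were PCR-amplified and Illumina-sequenced. The interaction score compares variant frequency between input and selection as a log change, computed in log2 with a pseudocount of 1 for absent variants.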

[2] = target: PUM1 PUF domain R1-SWD (Homo sapiens, UniProt Q14671 828-1176, R864W;Q867D)
Summary of the method: as §1

[3] = target: PUM1 PUF domain R1-VWR (Homo sapiens, UniProt Q14671 828-1176, S863V;R864W;Q867R)
Summary of the method: as §1

[4] = target: PUM1 PUF domain R3-RPK (Homo sapiens, UniProt Q14671 828-1176, C935R;R936P;Q939K)
Summary of the method: as §1

[5] = target: PUM1 PUF domain R5-RRI (Homo sapiens, UniProt Q14671 828-1176, C1007R;Q1011I)
Sequence of PUM1 PUF domain R5-RRI (Q14671 828-1176 C1007R/Q1011I): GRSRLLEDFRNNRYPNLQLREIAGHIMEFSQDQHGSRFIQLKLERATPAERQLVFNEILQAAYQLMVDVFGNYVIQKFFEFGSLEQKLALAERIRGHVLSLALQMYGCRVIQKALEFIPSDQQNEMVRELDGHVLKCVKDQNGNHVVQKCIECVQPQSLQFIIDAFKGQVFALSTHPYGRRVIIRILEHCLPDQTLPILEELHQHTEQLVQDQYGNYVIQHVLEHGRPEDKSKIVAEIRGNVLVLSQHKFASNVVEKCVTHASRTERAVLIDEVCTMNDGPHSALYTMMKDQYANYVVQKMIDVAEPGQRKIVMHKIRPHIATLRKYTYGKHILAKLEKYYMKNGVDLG
Summary of the method: as §1

[6] = target: PUM1 PUF domain R5-RNL (Homo sapiens, UniProt Q14671 828-1176, C1007R;R1008N;Q1011L)
Summary of the method: as §1

[7] = target: PUM1 PUF domain R5-QRR (Homo sapiens, UniProt Q14671 828-1176, C1007Q;Q1011R)
Sequence of PUM1 PUF domain R5-QRR (Q14671 828-1176 C1007Q/Q1011R): as the sequence (Q14671 828-1176 C1007R/Q1011I) above, with R180Q, I184R counted along it
Summary of the method: as §1

[8] = target: PUM1 PUF domain R5-KNQ (Homo sapiens, UniProt Q14671 828-1176, C1007K;R1008N)
Summary of the method: as §1

[9] = target: PUM1 PUF domain R5-KQL (Homo sapiens, UniProt Q14671 828-1176, C1007K;R1008Q;Q1011L)
Sequence of PUM1 PUF domain R5-KQL (Q14671 828-1176 C1007K/R1008Q/Q1011L): as the sequence (Q14671 828-1176 C1007R/Q1011I) above, with R180K, R181Q, I184L counted along it
Summary of the method: as §1

[10] = target: PUM1 PUF domain R8-FYF (Homo sapiens, UniProt Q14671 828-1176, N1122F;Q1126F)
Summary of the method: as §1

[11] = target: PUM1 PUF domain R8-YFR (Homo sapiens, UniProt Q14671 828-1176, N1122Y;Y1123F;Q1126R)
Summary of the method: as §1

[12] = target: PUM1 PUF domain R3-GCE (Homo sapiens, UniProt Q14671 828-1176, C935G;R936C;Q939E)
Summary of the method: as §1

[13] = target: PUM1 PUF domain R7-QCK (Homo sapiens, UniProt Q14671 828-1176, S1079Q;N1080C;E1083K)
Summary of the method: as §1

[14] = target: PUM1 PUF domain R4-WSS (Homo sapiens, UniProt Q14671 828-1176, N971W;H972S;Q975S)
Sequence of PUM1 PUF domain R4-WSS (Q14671 828-1176 N971W/H972S/Q975S): as the sequence (Q14671 828-1176 C1007R/Q1011I) above, with N144W, H145S, Q148S, R180C, I184Q counted along it
Summary of the method: as §1

[15] = target: PUM1 PUF domain R4-WAW (Homo sapiens, UniProt Q14671 828-1176, N971W;H972A;Q975W)
Sequence of PUM1 PUF domain R4-WAW (Q14671 828-1176 N971W/H972A/Q975W): as the sequence (Q14671 828-1176 C1007R/Q1011I) above, with N144W, H145A, Q148W, R180C, I184Q counted along it
Summary of the method: as §1

[16] = target: T1, PUM1 PUF domain R6-IYS (Homo sapiens, UniProt Q14671 828-1176, N1043I;Q1047S)
T1 sequence: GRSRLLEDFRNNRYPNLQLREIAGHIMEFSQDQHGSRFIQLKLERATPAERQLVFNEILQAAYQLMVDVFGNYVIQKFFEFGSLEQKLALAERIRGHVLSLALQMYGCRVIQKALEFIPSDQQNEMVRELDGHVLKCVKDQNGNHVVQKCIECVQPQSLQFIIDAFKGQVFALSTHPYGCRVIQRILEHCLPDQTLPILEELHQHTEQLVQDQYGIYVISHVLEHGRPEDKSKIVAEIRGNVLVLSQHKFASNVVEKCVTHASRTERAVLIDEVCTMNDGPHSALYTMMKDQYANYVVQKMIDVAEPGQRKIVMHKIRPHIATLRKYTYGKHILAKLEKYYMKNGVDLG
Summary of the method: as §1

[17] = target: PUM1 PUF domain R4-CMI (Homo sapiens, UniProt Q14671 828-1176, N971C;H972M;Q975I)
Summary of the method: as §1

[18] = target: T2, PUM1 PUF domain R6-WWR (Homo sapiens, UniProt Q14671 828-1176, N1043W;Y1044W;Q1047R)
T2 sequence: T1 sequence with I216W, Y217W, S220R
Summary of the method: as §1

[19] = target: PUM1 PUF domain R4-ANT (Homo sapiens, UniProt Q14671 828-1176, N971A;H972N;Q975T)
Summary of the method: as §1

[20] = target: PUM1 PUF domain R7-RER (Homo sapiens, UniProt Q14671 828-1176, S1079R;N1080E;E1083R)
Summary of the method: as §1

Sequence of PUM1 PUF domain R1-RRQ (Q14671 828-1176 S863R): as the sequence (Q14671 828-1176 C1007R/Q1011I) above, with S36R, R180C, I184Q counted along it

With “GGCUAGAACUAGUGGAUCCCCCGGCGCCCGGCGGCUCGAGCCCGGGUAAGUGUAAAUGGUCUGCAUGCCGCCGGGCGCCAUGCCUGCAGGUCGACUCUAGAAAACAUG” as the sequence, how does the binding signal [1] read?
Its binding signal is 1.96 log2 enrichment (interaction score).

What about the binding signal [2] of the same sequence?
Its binding signal is 4.27 log2 enrichment (interaction score).

“GGCUAGAACUAGUGGAUCCCCCGGCGCCCGGCGGCUCGAGCCCGGGUAAGUGUAAAUUGUCUGCAUGCCGCCGGGCGCCAUGCCUGCAGGUCGACUCUAGAAAACAUG” was tested. Which binding signal [1] did it give?
Its binding signal is 4.29 log2 enrichment (interaction score).

And the binding signal [3]?
Its binding signal is 2.37 log2 enrichment (interaction score).

With “GGCUAGAACUAGUGGAUCCCCCGGCGCCCGGCGGCUCGAGCCCGGGUAAGUGUAAUUAGUCUGCAUGCCGCCGGGCGCCAUGCCUGCAGGUCGACUCUAGAAAACAUG” as the sequence, how does the binding signal [4] read?
The binding signal was 4.23 log2 enrichment (interaction score).

Which results are given for “GGCUAGAACUAGUGGAUCCCCCGGCGCCCGGCGGCUCGAGCCCGGGUAAGUGUUAAUAGUCUGCAUGCCGCCGGGCGCCAUGCCUGCAGGUCGACUCUAGAAAACAUG”?
binding signal [5]: 4.69 log2 enrichment (interaction score); binding signal [6]: 3.54 log2 enrichment (interaction score); binding signal [7]: 4.36 log2 enrichment (interaction score); binding signal [8]: 4.28 log2 enrichment (interaction score); binding signal [9]: 3.92 log2 enrichment (interaction score)

With “GGCUAGAACUAGUGGAUCCCCCGGCGCCCGGCGGCUCGAGCCCGGGUAAGCGUAAAUAGUCUGCAUGCCGCCGGGCGCCAUGCCUGCAGGUCGACUCUAGAAAACAUG” as the sequence, how does the binding signal [10] read?
Its binding signal is 2.55 log2 enrichment (interaction score).

What about the binding signal [11] of the same sequence?
The binding signal was 5.19 log2 enrichment (interaction score).

Which binding signal [12] does the source give for “GGCUAGAACUAGUGGAUCCCCCGGCGCCCGGCGGCUCGAGCCCGGGUAAGUGUAAGUAGUCUGCAUGCCGCCGGGCGCCAUGCCUGCAGGUCGACUCUAGAAAACAUG” here?
Its binding signal is 4.51 log2 enrichment (interaction score).

“GGCUAGAACUAGUGGAUCCCCCGGCGCCCGGCGGCUCGAGCCCGGGUAAGUCUAAAUAGUCUGCAUGCCGCCGGGCGCCAUGCCUGCAGGUCGACUCUAGAAAACAUG” was tested. Which binding signal [13] did it give?
Its binding signal is 3.12 log2 enrichment (interaction score).

“GGCUAGAACUAGUGGAUCCCCCGGCGCCCGGCGGCUCGAGCCCGGGUAAGUGUACAUAGUCUGCAUGCCGCCGGGCGCCAUGCCUGCAGGUCGACUCUAGAAAACAUG” was tested. Which binding signal [14] did it give?
The binding signal was 2 log2 enrichment (interaction score).

And the binding signal [15]?
Its binding signal is 2.47 log2 enrichment (interaction score).

For “GGCUAGAACUAGUGGAUCCCCCGGCGCCCGGCGGCUCGAGCCCGGGUAAGUGUGAAUAGUCUGCAUGCCGCCGGGCGCCAUGCCUGCAGGUCGACUCUAGAAAACAUG”, which binding signal [7] is on record?
The binding signal was 3 log2 enrichment (interaction score).

With “GGCUAGAACUAGUGGAUCCCCCGGCGCCCGGCGGCUCGAGCCCGGGUAAGUGUAAAUAGUCUGCAUGCCGCCGGGCGCCAUGCCUGCAGGUCGACUCUAGAAAACAUG” as the sequence, how does the binding signal [16] read?
The binding signal was 2.42 log2 enrichment (interaction score).

And the binding signal [14]?
Its binding signal is 2.27 log2 enrichment (interaction score).

And the binding signal [5]?
Its binding signal is 2.01 log2 enrichment (interaction score).

And the binding signal [17]?
Its binding signal is 2.77 log2 enrichment (interaction score).

And the binding signal [7]?
The binding signal was 1.74 log2 enrichment (interaction score).

And the binding signal [15]?
Its binding signal is 5.21 log2 enrichment (interaction score).

What about the binding signal [11] of the same sequence?
Its binding signal is 5.17 log2 enrichment (interaction score).

What about the binding signal [18] of the same sequence?
Its binding signal is 5.15 log2 enrichment (interaction score).

What about the binding signal [9] of the same sequence?
Its binding signal is 1.4 log2 enrichment (interaction score).

For “GGCUAGAACUAGUGGAUCCCCCGGCGCCCGGCGGCUCGAGCCCGGGUAAGUGUAUAUAGUCUGCAUGCCGCCGGGCGCCAUGCCUGCAGGUCGACUCUAGAAAACAUG”, which binding signal [14] is on record?
The binding signal was 4.4 log2 enrichment (interaction score).

What about the binding signal [19] of the same sequence?
The binding signal was 2.52 log2 enrichment (interaction score).

What about the binding signal [15] of the same sequence?
The binding signal was 4.31 log2 enrichment (interaction score).

With “GGCUAGAACUAGUGGAUCCCCCGGCGCCCGGCGGCUCGAGCCCGGGUAAGUGUCAAUAGUCUGCAUGCCGCCGGGCGCCAUGCCUGCAGGUCGACUCUAGAAAACAUG” as the sequence, how does the binding signal [5] read?
Its binding signal is 3.62 log2 enrichment (interaction score).

What about the binding signal [6] of the same sequence?
The binding signal was 2.83 log2 enrichment (interaction score).

And the binding signal [7]?
Its binding signal is 6.46 log2 enrichment (interaction score).

And the binding signal [9]?
Its binding signal is 5.23 log2 enrichment (interaction score).

For “GGCUAGAACUAGUGGAUCCCCCGGCGCCCGGCGGCUCGAGCCCGGGUAAGUGAAAAUAGUCUGCAUGCCGCCGGGCGCCAUGCCUGCAGGUCGACUCUAGAAAACAUG”, which binding signal [18] is on record?
Its binding signal is 2.69 log2 enrichment (interaction score).

Which results are given for “GGCUAGAACUAGUGGAUCCCCCGGCGCCCGGCGGCUCGAGCCCGGGUAAGUGUAAAUCGUCUGCAUGCCGCCGGGCGCCAUGCCUGCAGGUCGACUCUAGAAAACAUG”?
binding signal [1]: 5.5 log2 enrichment (interaction score); binding signal [3]: 1.8 log2 enrichment (interaction score)

“GGCUAGAACUAGUGGAUCCCCCGGCGCCCGGCGGCUCGAGCCCGGGUAAGUUUAAAUAGUCUGCAUGCCGCCGGGCGCCAUGCCUGCAGGUCGACUCUAGAAAACAUG” was tested. Which binding signal [20] did it give?
The binding signal was 4.54 log2 enrichment (interaction score).
